The campaign covered roughly 420,000 compounds. About 50,000 (12%) were called active. Another 26% or so got no clear call; they are omitted. This excerpt belongs to a sample that is enriched for actives. Unmarked numbers belong to inactive results. Calls follow the shape of the dose curve; as a rule, active = well fitted inhibition curve with a large enough effect; inconclusive = small, poorly fitted or top-dose-only effect; inactive = flat fitted curve, though single readings scatter.
Test: qHTS for Inhibitors of human tyrosyl-DNA phosphodiesterase 1 (TDP1): qHTS in cells in presence of CPT; also: nearly all actives have a fitted effect of over 55% in size
Settings: chicken DT40 Tdp1-/-;hTDP1 cells + 20 nM CPT, ATP luminescence, 48 h; series mostly up to 46.2 µM; activity change, negative = growth inhibition: at the top concentration
In short: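 Cell growth measured by CellTiter-Glo luminescence after a minimum 48 h, 37 C compound exposure with 20 nM CPT in Tdp1-knockout DT40 cells stably expressing hTDP1, seeded 400/well; qHTS titration format.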
% is scaled to controls: 0 for no effect and ±100 for the full control effect; potency is read from the fitted curve at half-maximal effect.

Compound	activity change, negative = growth inhibition	Potency
COc1ccc(NC(=O)CCNC(=O)Cn2ccc3ccccc3c2=O)c(OC)c1	1.62%	–
Cc1ccnc(NC(=O)CCC(=O)N(CC(=O)NCc2ccccc2)Cc2ccco2)c1	37.5%	–
NS(=O)(=O)c1ccc(CCNc2nc(C(F)(F)F)nc3ccccc23)cc1	-27.3%	–
CC(=O)c1c(C)n(-c2ccc(C)cc2)c2ccc(O)cc12	-5.03%	–
NC(=O)C1CCN(C(=O)c2ccc(C(F)(F)F)cc2)CC1	3.63%	–
CCOc1ccc(NC(=O)CN(Cc2ccccc2)S(=O)(=O)c2ccc(Cl)cc2)cc1	-28.2%	–
Cc1cc(-c2ccnc(-n3ncc(C(=O)NCCc4ccncc4)c3C)n2)c(C)s1	-1.95% [at 9.04 µM]	–
CCc1ccccc1N1C(=O)CN(S(=O)(=O)CC)CC1(C)C(=O)NC1CCCCC1 (stereo not given)	-16.5%	–
COCCCNC(=O)[C@H]1N2C(=O)c3ccccc3C2SC1(C)C (stereo not given in full)	7.26%	–
CCOC(=O)C(C)Sc1nc2ccccc2c(=O)n1CC1CCCCC1 (stereo not given)	–	12.6 µM (active)
Cc1ccc(OCc2nc3ccccc3n2C)cc1	-29.2%	–
C=CCO/N=C/C1=C(O)C(C(=O)OC)C(C)(C)CC1=O (stereo not given)	3.24%	–
CN(CC(=O)Nc1ccccc1Cl)C(=O)c1ccccc1SCC(=O)N1CCCC1	1.16%	–
CCc1nc2ccc(C(=O)N3CCC(O)(Cc4ccccc4)CC3)cn2c1N(C)C(=O)Cc1ccccc1	-29.7%	–
O=C(CCc1nc2ccccc2c(=O)[nH]1)OCC(=O)c1cccc(Cl)c1	-1.52%	–
COc1ccc(-c2nc3c(s2)CCc2onc(-c4ccc(OC)cc4)c2-3)cc1	–	20.6 µM (active)
O=C(COC(=O)c1cc2c(s1)CCCC2)NCc1ccccc1Cl	-21.5%	–
COc1ccc(CCNC(=O)C(=O)NCC2CCNCC2)cc1OC	2.42%	–
Cc1ccnc(NS(=O)(=O)c2ccc(NC(=O)c3ccc(S(=O)(=O)N(C)C)cc3)cc2)n1	-11.2%	–
CC(=O)c1cccc(NC(=O)c2cc(C)nn2-c2ccccc2)c1	2.05%	–
CCCC(c1nnnn1C(C)(C)C)N1CCN(Cc2ccccc2)CC1 (stereo not given)	-9.45%	–
COc1ccc(C)cc1NC(=S)N1CCOCC1	4.73%	–
COc1ccc(C(=O)N2CCC(C(=O)Nc3ccc(C)cc3)CC2)cc1	–	18.4 µM (active)
O=C(CSc1n[nH]c(=O)n1-c1ccccc1)Nc1ccccc1C(F)(F)F	-0.565%	–
COc1ccc(NC(=O)c2ccc(C#CC(C)(C)O)cc2)cc1	-14%	–

Compound	activity change, negative = growth inhibition	Potency
CCSc1sc(CC)cc1C=O	-12.7%	–
COc1c(N2CCN(C(=S)Nc3ccccc3F)C(C)C2)c(F)cc2c(=O)c(C(=O)O)cn(C3CC3)c12 (stereo not given)	-27.8%	–
CCCCCNC(=O)Cc1ccc(OC)cc1	3.59%	–
CCCNC(=O)C1CC(=O)N(c2ccc(OCc3ccccc3)cc2)C1 (stereo not given)	-20.5%	–
Cc1nnc(CN(C)Cc2cn[nH]c2-c2ccc(-c3ccccc3)cc2)o1	-0.178%	–
COc1cc(C2CC(=O)c3cnc(NC(C)=O)nc3C2)cc(OC)c1OC (stereo not given)	-14.6%	–
CCc1nc2c(OCCOc3ccccc3)cccn2c1N(C)C(=O)c1ccc(OC)cc1	–	29.1 µM (active)
CCC(C)N(C(=O)Cn1nc(C)c([N+](=O)[O-])c1C)C1CCS(=O)(=O)C1 (stereo not given)	4.68%	–
O=C(Nc1nc2ccc(F)cc2s1)c1nc(SCc2ccccc2F)ncc1Cl	-22.7%	–
Cc1ccc(S(=O)(=O)N(Cc2ccc(Cl)cc2)c2ccccc2C(=O)NCc2cccnc2)cc1	–	18.4 µM (active)
Cc1noc(C)c1-c1ccc(C(=O)NCc2ccncc2)c2occc12	–	9.2 µM (active)
O=C(c1cc(COc2cccc(C(F)(F)F)c2)on1)N1CCSCC1	-23.1%	–
O=S(=O)(c1ccc(Cl)s1)N1CCC2(CC1)OCCO2	7.46%	–
CC(=O)Nc1ccc(S(=O)(=O)N2CCC(C(=O)NC3CC3)CC2)cc1	2.36%	–
CS(=O)(=O)N1CCc2nc(-c3ccccc3)sc2C1	5.62%	–
CCOC(=O)CN1C(C(=O)c2ccccc2)=C(OC(=O)C(C)(C)C)c2ccccc2S1(=O)=O	–	20.6 µM (active)
COc1ccc(OCCNS(=O)(=O)Cc2ccccc2)cc1	-12%	–
Cc1cccc(OCC(=O)NC2CC(C)(C)NC(C)(C)C2)c1	8.74%	–
CCC(C)(C(=O)Nc1ccccc1C)N(C(=O)CNC(C)=O)c1ccc(C)cc1 (stereo not given)	2.25%	–
CC(C)=N/N=C1/NC(=O)C(Cc2ccccc2)S1 (stereo not given)	8.07%	–
CCOc1ccc(N(C)S(=O)(=O)c2cc(-c3cnc(C)o3)ccc2OC)cc1	–	25.9 µM (active)
CS(=O)(=O)N1CCCC(C(=O)Nc2ccccc2C(F)(F)F)C1 (stereo not given)	0.592%	–
Cc1nc(C)c(-c2csc(NCCc3ccccc3)n2)s1	–	14.6 µM (active)
CCCCCn1c(=O)[nH]c2cc(C(=O)Nc3cc(C)cc(C)c3)ccc2c1=O	–	4.11 µM (active)
CC(C)CN1CCNC(=O)C1CC(=O)N(C)CC1CCOCC1 (stereo not given)	-7.75%	–
